In PubChem BioAssay AID463173 (ICCB-Longwood Screening Facility, Harvard Medical School, 2010) one finds survival data, which are given here for 69 molecules.

In all, about 52,000 compounds went through this assay and about 4,300 (8.3%) were called active. For the sample, actives were picked, then their nearest neighbours and some compounds at random. Unmarked numbers belong to inactive results. No stated cut-off is given here; in the data, active means survival mostly below about 52% (no sharp cut-off); inactive means mostly above about 56%.

This assay deals with DeltatarO mutant. As to the kind of experiment: S. aureus survival, RN4220 and DeltatarO strains – OD600, teichoic acid synthesis inhibitors, primary screen (AID 463173). As to conditions: S. aureus RN4220 wild type/DeltatarO growth, OD600, 18 h, active compounds read low, screened at 18.75 µg/mL (by protocol).
Consider `O=C(CCCCn1c(=O)c2ccccc2n(CC(=O)Nc2ccc(F)cc2F)c1=O)NCc1ccccc1Cl`, for which the survival is 100%. The value for `COc1ccccc1-c1c(C)nn2c(C(F)(F)F)cc(-c3ccccc3)nc12` was 41%; that for `Cn1c(SCC(=O)N2CCCc3ccccc32)nnc1-c1ccccc1N` was 92%. The value for `Cc1cccc(-c2nc3c4ccccc4n(Cc4cccc(Cl)c4)c(=O)n3n2)c1` was 97%; that for `Cc1ccc(Nc2cc(=O)[nH]c(=O)[nH]2)cc1C` was 72%; that for `COCC(=O)Nc1nc(-c2ccccc2)cs1` was 112%. With `Cc1c(C(=O)OC(C)C)sc(NC(=O)C2c3ccccc3Oc3ccccc32)c1C(=O)OC(C)C` the figure was 80%. Consider `CCCCCn1c(=N)c(S(=O)(=O)c2ccc(C)cc2)cc2c(=O)n3cc(C)ccc3nc21`, for which the survival is 84%. The value for `COc1ccccc1NC(=O)CSc1nc2nccnc2c(=O)n1CCc1c[nH]c2ccccc12` was 38% (active); that for `Cc1[nH]c2ccccc2c1C1(O)C(=O)N(Cc2ccc(Cl)cc2)c2ccccc21` (centres undefined) was 29% (active); that for `CCCOc1ccc(C(=O)Nc2ccc(-c3cc4ccccc4oc3=O)c(C)c2)cc1` was 71%. As for `Cc1cc(=O)[nH]c(SC(C)C(=O)Nc2ccccc2)n1` (centres undefined), the survival was 90%. With `Cc1cc(C)n(-c2nc3ccccc3nc2Nc2ccc(C(C)C)cc2)n1` the figure was 8% (active).

On to `COC(=O)c1ccc(Oc2nc3c(c(=O)n(C)c(=O)n3C)n2C(C)C)cc1`, for which the survival is 85%. With `CCCCCN1N=C(C)CC1=O` the figure was 39% (active). With `O=C(O)CN1CCCCC1`, the survival is 89%. On to `CNC(=O)c1ccc(CSc2nc3cccnc3n2Cc2cccc(F)c2)cc1`, for which the survival was 118%. The value for `Cc1cccc(C)c1Nc1c(-c2ccccn2)nc2c(C)cccn12` was 51%; that for `O=C(Nc1ccc(F)cc1C(F)(F)F)C1CCN(c2ncccn2)CC1` was 76%; that for `CCOC(=O)C1CCCN(S(=O)(=O)c2ccc(OC)cc2)C1` (centres undefined) was 76%. With `CC(=O)N1c2ccccc2C(=O)C1N1CCN(c2ccccc2)CC1` (centres undefined) the figure was 85%; with `CCOc1ccc(C(=O)OC(C)CN2CCCCC2)cc1` (centres undefined), 96%.

As for `CN(Cc1ccc(F)cc1)S(=O)(=O)c1nnc(NC(=O)c2ccccc2)s1`, the survival was 102%. In the case of `Cc1cccc(N2CCN(C(=O)c3ccc4c(Cl)c5c(nc4c3)CCCC5)CC2)c1C`, the survival was 93%. On to `CC(C)(C)OC(=O)N1CCC(c2c(C(=O)N3CCN(c4ccccc4F)CC3)cnn2C(C)(C)C)CC1`, for which the survival was 68%. For the molecule `Cc1cccc(-c2nnn3c2nc(NCc2ccccc2)c2ccccc23)c1`, the survival is 97%. The value for `CSc1nc(-c2ccc(Cl)cc2)nn1S(=O)(=O)c1ccc(NC(C)=O)cc1` was 43% (active); that for `CCN(C(=O)CSc1nc2ccccc2n1Cc1ccc(F)cc1Cl)c1ccccc1` was 77%; that for `O=S(=O)(Nc1ccc(C(F)(F)F)cc1)c1ccc2c(c1)OCCO2` was 69%. The value for `COc1ccccc1CNC(=O)CCc1c(C)nc2cc(-c3ccc(Cl)cc3)nn2c1C` was 129%; that for `Cc1ccc(-c2noc(-c3ccc(N4CCN(C)CC4)c([N+](=O)[O-])c3)n2)cc1` was 85%; that for `Cc1ccc(-n2nc3ccc(NC(=O)c4cc5ccccc5o4)cc3n2)cc1` was 70%. With `Cc1ccc(S(=O)(=O)c2nc(-c3ccco3)oc2SCc2ccccc2Cl)cc1` the figure was 61%; with `COc1ccc(OC)c(NC(=O)c2cc(=O)c3c(C)cc(C)cc3o2)c1`, 42% (active); with `CC(C)CCNC(=O)c1cc2sccc2n1Cc1ccc(F)cc1`, 87%. Turning to `COc1ccc(Cl)cc1S(=O)(=O)Nc1cccc(-c2ccc(N3CCOCC3)nn2)c1`, the survival was 97%.

For `CNS(=O)(=O)c1cn(CC(=O)Nc2ccc(OC)c(Cl)c2)cc1S(=O)(=O)NC`, the survival is 74%. Consider `CC(C)c1ccc(NC(=O)C2CCN(S(=O)(=O)c3ccc(Br)s3)CC2)cc1`, for which the survival was 73%.

Regarding `Cc1ccc(OC(=O)c2cc(-c3ccc4c(c3)OCCO4)on2)c(C)c1`, the survival was -2% (active). Take `Cc1cc(NC(=O)c2oc3c(c2C)-c2[nH]ncc2CC3)ccc1Br`: the survival was 3% (active). With `Cc1ccc(S(=O)(=O)CCc2nnc(NC(=O)C3CCCN3C(=O)NC3CCCCC3)s2)cc1` (centres undefined) the figure was 72%; with `CC1CCC2(CC1)Nc1ccccc1S2` (centres undefined), 105%; with `COc1ccc(-c2nc3c(c(SCC(=O)Nc4cc(C)cc(C)c4)n2)Cc2c(CO)cnc(C)c2O3)cc1`, 80%. The value for `Cc1cc(C)cc(OCC(=O)NCC2(N3CCOCC3)CCCCC2)c1` was 91%; that for `Cc1cccc(N(C)S(=O)(=O)c2ccc3c(c2)NC(=O)CC(=O)N3)c1` was 86%; that for `Cc1cc(C)cc(NC(=O)COCc2cc(-c3ccc4c(c3)OCO4)on2)c1` was 55%. With `Cn1ccc2cc(S(=O)(=O)N3CCCN(C(=O)Nc4ccccc4Br)CC3)ccc21`, the survival is 67%.

With `COc1ccc(C2C(C(=O)Nc3cccnc3)=C(C)Nc3nc(-c4ccc(OC)c(OC)c4)nn32)cc1` (centres undefined), the survival was 150%. With `Cc1ccccc1CCNC(=O)C1CCN(c2nc3ccccc3nc2C(F)(F)F)CC1` the figure was 72%; with `Cc1cc(=O)[nH]c2nnc(SCc3ccc(Cl)cc3Cl)n12`, 123%.

As for `Cc1ccc(NC(=O)c2c(NC(=O)c3ccc(F)cc3)sc3c2CCCC3)cc1C`, the survival is 67%.

Turning to `O=C(CC(c1ccccc1)c1ccccc1)N1CCN(c2ccccn2)CC1`, the survival is 72%.

On to `CC(C)NS(=O)(=O)c1cccs1`, for which the survival was 65%. With `Cc1ccc(-c2onc(C)c2C)cc1S(=O)(=O)NC1CCCCC1` the figure was 77%. The value for `COCCn1c(C)cc(O)c(C(c2ccc(OC)cc2)N2CCN(c3ccccc3)CC2)c1=O` (centres undefined) was 58%. With `CCOc1ccc(C(=O)NCC(c2ccc3c(c2)OCO3)N2CCN(c3ccc(F)cc3)CC2)cc1` (centres undefined) the figure was 87%. As to `COc1cccc(C(C(=O)NCc2ccccc2)N(C(=O)Cn2nnc3ccccc32)c2cccc(C(C)=O)c2)c1` (centres undefined), the survival is 44% (active).

For `CCc1ccc(-n2nc(C)c3c(C(=O)Nc4cccc(C(F)(F)F)c4)cc(C)nc32)cc1`, the survival is 20% (active). Consider `Cc1ccccc1NC(=O)Nc1csc2c1CCCC2`, for which the survival is 29% (active). In the case of `CCOC(=O)c1scc(-c2ccc(C)cc2)c1S(=O)(=O)Nc1cc(Cl)ccc1OC`, the survival was -5% (active). Consider `COc1ccc(CCNC(=O)c2ccc3c(c2)N(Cc2ccc(F)cc2)C(=O)c2ccccc2S3(=O)=O)cc1OC`, for which the survival is 104%. As to `CCOCCCNC(=O)c1c[nH]c2ccc(S(=O)(=O)N(C)c3ccc(Cl)cc3F)cc2c1=O`, the survival was 124%. The value for `CCOC(=O)c1nc(Nc2ccccc2C)c2ccccc2n1` was 49%. `COc1ccc2cc(CNc3ccc(C)cc3)c(=O)n(CC(=O)Nc3ccc(C)cc3Cl)c2c1`: the survival was 102%. Take `O=C1c2[nH]nc(-c3ccccc3O)c2C(c2ccc(Cl)cc2)N1CCc1ccccc1` (centres undefined): the survival is 4% (active). With `O=C(NC1CCCCCC1)C1CCN(C(=O)N2CCOc3ccc(Cl)cc32)CC1` the figure was 46% (active); with `COc1ccc2oc(-c3cccc(NC(=O)c4ccc(C#N)cc4F)c3)nc2c1`, 79%. The value for `COc1cccc(Nc2sc(C(=O)c3ccc(F)cc3)c(N)c2C(=O)NCc2ccc(C)cc2)c1` was 91%. With `COC(=O)c1ccn(-c2nc(-c3ccc(Cl)cc3)cc(C(F)(F)F)n2)n1` the figure was 13% (active).
